Among the data in ChEMBL document CHEMBL1961873, “Compounds: GSK PKIS; Assays: Nanosyn kinase panel” (2012) are inhibition values, retold here.

Experiment [1] deals with Protein kinase C gamma type (Homo sapiens) (UniProt P05129). The conditions noted are these: at 1 µM.
Experiment [2] addresses T1, Protein kinase C iota type (Homo sapiens) (UniProt P41743).
T1 sequence (whole entry): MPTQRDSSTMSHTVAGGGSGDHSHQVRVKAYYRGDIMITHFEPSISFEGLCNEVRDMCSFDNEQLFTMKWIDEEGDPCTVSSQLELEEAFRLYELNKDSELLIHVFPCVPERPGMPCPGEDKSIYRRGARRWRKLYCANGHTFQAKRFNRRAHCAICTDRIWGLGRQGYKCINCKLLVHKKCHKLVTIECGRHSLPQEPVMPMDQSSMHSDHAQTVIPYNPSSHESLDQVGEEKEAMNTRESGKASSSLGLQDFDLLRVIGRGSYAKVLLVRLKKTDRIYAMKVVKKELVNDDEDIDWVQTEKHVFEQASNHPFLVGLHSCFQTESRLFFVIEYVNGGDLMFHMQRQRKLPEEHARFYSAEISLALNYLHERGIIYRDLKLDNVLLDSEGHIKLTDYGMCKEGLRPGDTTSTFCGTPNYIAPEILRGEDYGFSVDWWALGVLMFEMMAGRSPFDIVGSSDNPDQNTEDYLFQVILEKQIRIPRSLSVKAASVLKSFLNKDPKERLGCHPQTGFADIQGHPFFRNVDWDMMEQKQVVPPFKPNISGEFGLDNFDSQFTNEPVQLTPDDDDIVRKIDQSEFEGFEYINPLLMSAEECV
The conditions noted are these: at 0.1 µM.

Experiment [3] concerns the target T1, Protein kinase C iota type (Homo sapiens). The conditions noted are these: at 1 µM.
Experiment [4] deals with Protein kinase C theta type (Homo sapiens) (UniProt Q04759). The conditions noted are these: at 0.1 µM.
Chain of Protein kinase C theta type (Homo sapiens) (Q04759 whole entry, looked up): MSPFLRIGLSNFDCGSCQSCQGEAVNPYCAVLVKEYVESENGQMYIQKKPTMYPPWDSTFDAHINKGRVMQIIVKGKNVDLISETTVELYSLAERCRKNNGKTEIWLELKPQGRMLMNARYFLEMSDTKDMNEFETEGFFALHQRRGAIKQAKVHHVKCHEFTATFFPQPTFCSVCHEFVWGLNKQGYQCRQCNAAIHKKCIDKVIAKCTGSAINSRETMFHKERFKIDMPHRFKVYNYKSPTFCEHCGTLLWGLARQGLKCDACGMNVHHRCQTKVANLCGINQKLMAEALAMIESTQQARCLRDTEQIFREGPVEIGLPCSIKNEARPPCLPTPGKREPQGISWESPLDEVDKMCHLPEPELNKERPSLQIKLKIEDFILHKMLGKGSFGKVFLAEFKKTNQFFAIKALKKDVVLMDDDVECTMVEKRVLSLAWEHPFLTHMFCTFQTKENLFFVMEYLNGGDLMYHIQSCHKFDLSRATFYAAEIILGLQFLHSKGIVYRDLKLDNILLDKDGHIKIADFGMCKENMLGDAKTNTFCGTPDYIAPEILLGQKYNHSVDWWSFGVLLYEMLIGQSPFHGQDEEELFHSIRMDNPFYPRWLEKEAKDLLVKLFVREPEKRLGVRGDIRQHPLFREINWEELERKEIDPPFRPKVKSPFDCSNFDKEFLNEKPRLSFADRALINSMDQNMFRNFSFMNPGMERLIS
For experiment [5] the target is unchanged. The conditions noted are these: at 1 µM.
The target of experiment [6] is Protein kinase C beta type (Homo sapiens) (UniProt P05771). The conditions noted are these: at 0.1 µM.
Chain of Protein kinase C beta type (Homo sapiens) (P05771 2-671 limits assumed): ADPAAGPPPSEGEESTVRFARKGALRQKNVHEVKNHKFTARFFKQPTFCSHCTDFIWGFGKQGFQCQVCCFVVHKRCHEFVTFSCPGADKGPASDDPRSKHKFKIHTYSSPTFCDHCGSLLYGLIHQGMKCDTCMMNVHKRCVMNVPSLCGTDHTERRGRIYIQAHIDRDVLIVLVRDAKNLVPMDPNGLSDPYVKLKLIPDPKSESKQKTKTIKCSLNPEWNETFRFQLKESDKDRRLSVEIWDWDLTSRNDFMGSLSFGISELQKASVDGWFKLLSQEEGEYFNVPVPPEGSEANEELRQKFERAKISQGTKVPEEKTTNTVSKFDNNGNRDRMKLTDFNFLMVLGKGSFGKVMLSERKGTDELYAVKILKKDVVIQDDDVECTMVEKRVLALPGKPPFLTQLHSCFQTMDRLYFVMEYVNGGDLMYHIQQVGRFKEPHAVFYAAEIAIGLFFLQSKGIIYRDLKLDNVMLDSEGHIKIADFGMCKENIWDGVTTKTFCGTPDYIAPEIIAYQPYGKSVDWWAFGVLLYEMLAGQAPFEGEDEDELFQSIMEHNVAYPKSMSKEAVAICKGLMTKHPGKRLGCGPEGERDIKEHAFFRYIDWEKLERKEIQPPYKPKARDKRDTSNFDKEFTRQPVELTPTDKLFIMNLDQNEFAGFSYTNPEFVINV
Experiment [7] shares this target. The conditions noted are these: at 1 µM.
In experiment [8] the target is T2, Serine/threonine-protein kinase D1 (Homo sapiens) (UniProt Q15139).
T2 sequence (whole entry): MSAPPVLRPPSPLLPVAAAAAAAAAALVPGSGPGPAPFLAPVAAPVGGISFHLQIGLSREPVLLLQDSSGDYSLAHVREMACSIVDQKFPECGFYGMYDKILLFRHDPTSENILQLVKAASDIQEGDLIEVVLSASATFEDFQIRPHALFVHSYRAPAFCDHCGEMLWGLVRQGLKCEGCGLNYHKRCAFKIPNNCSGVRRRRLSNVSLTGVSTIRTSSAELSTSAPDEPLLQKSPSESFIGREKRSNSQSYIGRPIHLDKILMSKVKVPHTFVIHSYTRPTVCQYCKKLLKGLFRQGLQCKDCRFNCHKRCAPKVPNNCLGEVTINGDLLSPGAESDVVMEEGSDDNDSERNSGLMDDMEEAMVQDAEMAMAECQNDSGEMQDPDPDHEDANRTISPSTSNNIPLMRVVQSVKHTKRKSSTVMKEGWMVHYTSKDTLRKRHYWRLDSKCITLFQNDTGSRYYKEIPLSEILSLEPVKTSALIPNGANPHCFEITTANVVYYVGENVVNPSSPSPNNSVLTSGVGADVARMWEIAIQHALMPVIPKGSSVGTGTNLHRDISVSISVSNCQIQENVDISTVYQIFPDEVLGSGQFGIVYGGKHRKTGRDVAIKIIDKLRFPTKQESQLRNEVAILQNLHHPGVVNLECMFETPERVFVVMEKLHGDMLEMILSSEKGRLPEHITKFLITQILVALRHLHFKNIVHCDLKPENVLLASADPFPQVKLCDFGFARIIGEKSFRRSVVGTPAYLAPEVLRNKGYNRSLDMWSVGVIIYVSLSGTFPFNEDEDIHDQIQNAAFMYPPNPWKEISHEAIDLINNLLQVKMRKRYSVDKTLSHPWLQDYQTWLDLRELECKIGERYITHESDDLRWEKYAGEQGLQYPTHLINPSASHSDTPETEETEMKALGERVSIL
The conditions noted are these: at 0.1 µM.

The target in experiment [9] is T2, Serine/threonine-protein kinase D1 (Homo sapiens). The conditions noted are these: at 1 µM.
In experiment [10] the target is T3, Serine/threonine-protein kinase D2 (Homo sapiens) (UniProt Q9BZL6).
T3 sequence (whole entry): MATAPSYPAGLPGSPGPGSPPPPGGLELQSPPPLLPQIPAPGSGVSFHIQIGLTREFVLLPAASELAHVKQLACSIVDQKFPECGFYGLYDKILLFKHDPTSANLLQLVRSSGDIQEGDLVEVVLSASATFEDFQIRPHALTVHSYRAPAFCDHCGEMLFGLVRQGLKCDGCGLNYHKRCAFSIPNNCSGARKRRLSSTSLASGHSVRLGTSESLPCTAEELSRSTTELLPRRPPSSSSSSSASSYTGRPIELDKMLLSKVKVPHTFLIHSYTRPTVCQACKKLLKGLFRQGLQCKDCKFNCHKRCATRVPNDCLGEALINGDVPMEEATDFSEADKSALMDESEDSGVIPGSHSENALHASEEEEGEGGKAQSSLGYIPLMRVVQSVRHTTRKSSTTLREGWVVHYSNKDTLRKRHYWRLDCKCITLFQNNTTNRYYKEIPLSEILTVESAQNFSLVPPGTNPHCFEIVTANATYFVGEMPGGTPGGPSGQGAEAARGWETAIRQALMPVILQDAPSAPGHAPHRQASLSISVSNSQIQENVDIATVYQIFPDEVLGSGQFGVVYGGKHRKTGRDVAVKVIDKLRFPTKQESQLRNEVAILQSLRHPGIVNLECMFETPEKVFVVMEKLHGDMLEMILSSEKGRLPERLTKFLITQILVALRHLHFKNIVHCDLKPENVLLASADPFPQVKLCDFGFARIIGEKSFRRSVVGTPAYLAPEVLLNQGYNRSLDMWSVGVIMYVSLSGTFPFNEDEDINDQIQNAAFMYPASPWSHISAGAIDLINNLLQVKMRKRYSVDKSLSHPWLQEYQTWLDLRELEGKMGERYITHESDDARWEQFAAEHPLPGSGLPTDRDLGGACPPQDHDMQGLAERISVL
The conditions noted are these: at 0.1 µM.

Experiment [11] has as its target T3, Serine/threonine-protein kinase D2 (Homo sapiens). The conditions noted are these: at 1 µM.
Experiment [12] has as its target T4, Serine/threonine-protein kinase D3 (Homo sapiens) (UniProt O94806).
T4 sequence (whole entry): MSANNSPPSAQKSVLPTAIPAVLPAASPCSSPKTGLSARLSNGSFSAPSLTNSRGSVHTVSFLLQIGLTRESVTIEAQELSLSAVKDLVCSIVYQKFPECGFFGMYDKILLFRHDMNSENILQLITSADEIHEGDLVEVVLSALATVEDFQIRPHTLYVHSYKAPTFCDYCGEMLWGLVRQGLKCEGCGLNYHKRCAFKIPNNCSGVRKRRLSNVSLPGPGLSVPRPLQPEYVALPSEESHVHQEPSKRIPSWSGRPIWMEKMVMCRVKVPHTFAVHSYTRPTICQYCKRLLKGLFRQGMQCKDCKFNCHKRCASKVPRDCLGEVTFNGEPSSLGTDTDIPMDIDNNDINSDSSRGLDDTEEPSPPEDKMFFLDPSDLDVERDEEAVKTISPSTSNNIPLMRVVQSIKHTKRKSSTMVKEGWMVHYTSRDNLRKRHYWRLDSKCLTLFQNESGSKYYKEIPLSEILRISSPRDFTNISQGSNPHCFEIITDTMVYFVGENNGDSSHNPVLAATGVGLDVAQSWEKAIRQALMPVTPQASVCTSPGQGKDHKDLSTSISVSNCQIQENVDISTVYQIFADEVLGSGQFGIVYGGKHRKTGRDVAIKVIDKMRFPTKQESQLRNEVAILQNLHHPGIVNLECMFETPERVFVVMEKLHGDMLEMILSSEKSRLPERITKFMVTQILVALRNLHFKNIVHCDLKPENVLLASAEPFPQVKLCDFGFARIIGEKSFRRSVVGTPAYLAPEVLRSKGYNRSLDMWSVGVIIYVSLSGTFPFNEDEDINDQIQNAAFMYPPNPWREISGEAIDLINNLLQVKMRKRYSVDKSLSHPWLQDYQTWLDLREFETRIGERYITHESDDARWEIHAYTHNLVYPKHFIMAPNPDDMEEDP
The conditions noted are these: at 0.1 µM.

The target of experiment [13] is T4, Serine/threonine-protein kinase D3 (Homo sapiens). The conditions noted are these: at 1 µM.
Experiment [14] addresses T5, cGMP-dependent protein kinase 1 (Homo sapiens) (UniProt Q13976).
T5 sequence (whole entry): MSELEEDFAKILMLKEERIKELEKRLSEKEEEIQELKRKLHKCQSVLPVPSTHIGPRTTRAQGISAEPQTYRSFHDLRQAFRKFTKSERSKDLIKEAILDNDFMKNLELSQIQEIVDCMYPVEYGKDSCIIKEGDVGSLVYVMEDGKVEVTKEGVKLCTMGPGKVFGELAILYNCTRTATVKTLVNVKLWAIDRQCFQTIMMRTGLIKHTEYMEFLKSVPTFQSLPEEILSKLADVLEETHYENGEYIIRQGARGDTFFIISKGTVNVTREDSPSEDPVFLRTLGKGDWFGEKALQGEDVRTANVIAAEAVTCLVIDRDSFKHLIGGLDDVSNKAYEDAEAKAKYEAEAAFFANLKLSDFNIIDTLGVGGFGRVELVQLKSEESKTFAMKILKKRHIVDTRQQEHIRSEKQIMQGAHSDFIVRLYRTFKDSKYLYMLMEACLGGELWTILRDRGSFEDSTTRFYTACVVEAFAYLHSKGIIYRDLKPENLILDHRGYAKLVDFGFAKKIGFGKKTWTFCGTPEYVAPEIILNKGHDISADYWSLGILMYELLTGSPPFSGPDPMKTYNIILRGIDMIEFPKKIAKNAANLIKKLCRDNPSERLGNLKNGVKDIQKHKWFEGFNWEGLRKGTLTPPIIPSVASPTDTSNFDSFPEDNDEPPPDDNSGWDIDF
The conditions noted are these: at 0.1 µM.

Experiment [15] concerns the target T5, cGMP-dependent protein kinase 1 (Homo sapiens). The conditions noted are these: at 1 µM.
Experiment [16] concerns the target T6, cGMP-dependent protein kinase 2 (Homo sapiens) (UniProt Q13237).
T6 sequence (whole entry): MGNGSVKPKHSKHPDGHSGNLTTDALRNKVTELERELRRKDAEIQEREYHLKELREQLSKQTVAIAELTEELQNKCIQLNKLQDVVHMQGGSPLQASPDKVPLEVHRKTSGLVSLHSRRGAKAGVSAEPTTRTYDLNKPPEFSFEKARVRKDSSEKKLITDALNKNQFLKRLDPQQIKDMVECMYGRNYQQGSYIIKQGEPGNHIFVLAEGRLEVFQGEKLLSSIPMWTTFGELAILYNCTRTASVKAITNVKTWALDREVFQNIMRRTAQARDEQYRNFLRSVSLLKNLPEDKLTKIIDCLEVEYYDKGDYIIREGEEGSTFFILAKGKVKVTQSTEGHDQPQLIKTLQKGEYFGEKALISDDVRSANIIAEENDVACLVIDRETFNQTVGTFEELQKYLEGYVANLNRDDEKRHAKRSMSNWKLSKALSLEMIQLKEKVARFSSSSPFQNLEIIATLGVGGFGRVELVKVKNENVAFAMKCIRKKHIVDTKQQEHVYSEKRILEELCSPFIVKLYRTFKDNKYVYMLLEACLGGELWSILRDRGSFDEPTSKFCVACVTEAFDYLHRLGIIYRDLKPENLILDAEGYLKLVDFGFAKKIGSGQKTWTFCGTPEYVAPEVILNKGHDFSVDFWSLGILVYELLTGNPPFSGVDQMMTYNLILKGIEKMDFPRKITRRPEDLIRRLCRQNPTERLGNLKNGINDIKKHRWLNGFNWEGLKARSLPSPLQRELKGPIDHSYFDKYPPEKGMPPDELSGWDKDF
The conditions noted are these: at 0.1 µM.

Experiment [17] has as its target T6, cGMP-dependent protein kinase 2 (Homo sapiens). The conditions noted are these: at 1 µM.
For experiment [18], the target named is T7, cAMP-dependent protein kinase catalytic subunit PRKX (Homo sapiens) (UniProt P51817).
T7 sequence (whole entry): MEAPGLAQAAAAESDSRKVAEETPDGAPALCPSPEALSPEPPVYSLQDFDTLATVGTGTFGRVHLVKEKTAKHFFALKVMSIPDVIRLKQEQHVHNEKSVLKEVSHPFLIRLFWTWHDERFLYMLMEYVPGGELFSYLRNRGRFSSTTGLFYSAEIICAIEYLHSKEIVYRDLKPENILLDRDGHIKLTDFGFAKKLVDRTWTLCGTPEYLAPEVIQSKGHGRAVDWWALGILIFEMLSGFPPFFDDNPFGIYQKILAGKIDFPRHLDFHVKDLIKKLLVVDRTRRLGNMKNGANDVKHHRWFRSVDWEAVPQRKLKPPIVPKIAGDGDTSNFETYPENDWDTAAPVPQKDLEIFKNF
The conditions noted are these: at 0.1 µM.

Experiment [19] has as its target T7, cAMP-dependent protein kinase catalytic subunit PRKX (Homo sapiens). The conditions noted are these: at 1 µM.
Experiment [20] has as its target Rho-associated protein kinase 1 (Homo sapiens) (UniProt Q13464). The conditions noted are these: at 0.1 µM.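 Note: values are mean percent inhibition of ROCK1.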

Chain of Rho-associated protein kinase 1 (Homo sapiens) (Q13464 2-1354 limits assumed): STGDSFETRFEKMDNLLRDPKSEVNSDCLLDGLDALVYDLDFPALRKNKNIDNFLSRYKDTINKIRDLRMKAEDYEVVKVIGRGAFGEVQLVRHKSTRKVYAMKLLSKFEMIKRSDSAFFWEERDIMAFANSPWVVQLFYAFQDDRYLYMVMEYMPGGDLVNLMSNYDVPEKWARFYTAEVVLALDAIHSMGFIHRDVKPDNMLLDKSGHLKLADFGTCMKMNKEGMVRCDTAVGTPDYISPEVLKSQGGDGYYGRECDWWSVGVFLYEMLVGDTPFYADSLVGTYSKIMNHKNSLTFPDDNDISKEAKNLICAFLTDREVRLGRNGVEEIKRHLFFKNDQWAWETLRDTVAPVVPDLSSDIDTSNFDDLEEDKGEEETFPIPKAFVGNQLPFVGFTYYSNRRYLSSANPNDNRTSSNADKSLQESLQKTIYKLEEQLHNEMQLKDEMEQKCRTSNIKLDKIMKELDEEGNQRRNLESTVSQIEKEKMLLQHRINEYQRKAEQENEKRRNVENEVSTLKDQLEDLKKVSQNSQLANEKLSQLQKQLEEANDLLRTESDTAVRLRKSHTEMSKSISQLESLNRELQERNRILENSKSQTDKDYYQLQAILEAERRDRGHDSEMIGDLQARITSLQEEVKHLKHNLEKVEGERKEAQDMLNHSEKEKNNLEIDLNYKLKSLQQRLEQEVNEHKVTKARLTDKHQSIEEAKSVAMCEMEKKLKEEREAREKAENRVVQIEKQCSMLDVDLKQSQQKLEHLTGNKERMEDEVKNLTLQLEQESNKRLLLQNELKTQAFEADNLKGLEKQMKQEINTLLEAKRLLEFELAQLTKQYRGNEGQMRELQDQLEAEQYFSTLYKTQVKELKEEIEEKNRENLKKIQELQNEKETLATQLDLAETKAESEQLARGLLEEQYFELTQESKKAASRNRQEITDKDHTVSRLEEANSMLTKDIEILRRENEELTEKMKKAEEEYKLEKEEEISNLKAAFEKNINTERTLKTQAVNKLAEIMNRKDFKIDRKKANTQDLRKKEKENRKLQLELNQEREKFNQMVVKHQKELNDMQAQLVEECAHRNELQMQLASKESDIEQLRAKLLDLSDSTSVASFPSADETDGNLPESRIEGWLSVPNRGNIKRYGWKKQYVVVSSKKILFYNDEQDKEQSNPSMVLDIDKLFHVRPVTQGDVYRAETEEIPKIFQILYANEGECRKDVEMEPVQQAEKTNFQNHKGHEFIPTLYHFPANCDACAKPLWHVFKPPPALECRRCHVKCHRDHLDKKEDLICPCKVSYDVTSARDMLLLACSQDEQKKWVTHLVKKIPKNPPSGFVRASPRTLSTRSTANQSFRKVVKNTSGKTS

As usually defined, the inhibition is the drop in the measured response relative to a control, in per cent. Regarding `COc1cc(Nc2ncc3c(C)nc(-c4cccc(Oc5ccccc5)c4)n3n2)cc(OC)c1OC`, the inhibition in experiment [1] is 2.12%; in experiment [2] it was 0.93%; in experiment [3], 1.81%; in experiment [4], 0.31%; in experiment [5], -0.72%; in [6] it was 0.53%. Moreover, the inhibition in experiment [7] stood at 0.55%; in experiment [8], 1.42%; in experiment [9], 2.93%; in [10], 1.26%; in experiment [11], 3%; in experiment [12] it was 1.74%. For the same molecule, the inhibition in [13] worked out at 3.77%; in [14], 1.98%; in experiment [15], 2.3%; in [16] it was 1.18%; in [17] it was 2.71%; in experiment [18], 1.26%. In addition, the inhibition is -0.03% in experiment [19] and 1.05% in experiment [20].
With `CN(c1ccc(NC(=O)Nc2c(Cl)cccc2Cl)cc1)c1ccnc(Nc2cccc(CS(C)(=O)=O)c2)n1`, the inhibition in experiment [1] came to 6.65%; in [2], 1.27%; in experiment [3], 1.5%; in experiment [4], 2.22%; in experiment [5], 3.24%; in [6], 0.41%. Further, the inhibition in experiment [7] is 3.24%; in [8] it was 2.4%; in [9], 1.18%; in experiment [10], 0.57%; in experiment [11], 2%; in experiment [12], 1.3%. In addition, the inhibition in [13] was 0.38%; in experiment [14] it was 3.11%; in experiment [15] it was 3.77%; in experiment [16] it was 1.9%; in experiment [17], 3.22%; in [18] it was 1.96%. The inhibition in experiment [19] turned out to be 3.64%; in [20], 0.85%.
